According to PubChem BioAssay:
Values joined by “and” are separate entries in the source; they are usually repeats but may differ in a detail not shown here. Equal values may be shown once. Records with an inconclusive call do not appear. Active and inactive are the calls of the source.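 How the source made its calls, unless noted: active means compounds killing one labelled cell type while sparing the other, by normalised counts and ratio limits, not self-fluorescent; inactive means the rest.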

Key:
[1] = stimulators of insulin release from INS-1E, primary screen, cell-based, 5 mM glucose, NPC library (AID 1117329;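 active means compound raises insulin release from rat beta cells at 5 mM glucose, no numeric limit stated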); conditions: rat INS-1E insulin secretion, at 10 µM, stronger effect = higher value
[2] = growth inhibition of GSK3B-pretreated HCT116 cells – cell-based, CellTiter-Glo, 0.2 to 20 µM (AID 1117336;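 active means compounds lowering colon cancer cell viability after pretreatment blocking the GSK3B kinase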); conditions: HCT116 viability after GSK3B inhibitor, at 20 µM, stronger effect = higher value
[3] = inhibition of endothelial tube formation, primary screen, imaging, VEGF stimulated, CD31 staining, tube area, NPC library (AID 1117340;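 active means compound that reduces growth-factor-driven endothelial tube area in a mixed cell culture, no cutoff stated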); conditions: VEGF-stimulated ADSC/ECFC co-culture, at 10 µM, stronger effect = higher value
[4] = GLP1 release stimulators, primary, NCI-H716, NPC library (AID 1117341;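 active means compound raises GLP1 secretion from the human gut endocrine cells, with no numeric limit stated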); conditions: NCI-H716 cells, at 10 µM, stronger effect = higher value
[5] = HCT116 colon cancer cell growth inhibition, primary screen, CellTiter-Glo luminescence, NPC library (AID 1117342;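 active means compounds that lower survival of HCT116 colon cancer cells in the luminescence readout, no numeric limit stated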); conditions: at 20 µM (top of the series)
[6] = reduced SW480 viability measured with CellTiter-Glo, NPC library, primary (AID 1117343;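 active means compounds that lower viability of the colon cancer cells in the luminescence readout, with no numeric limit stated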); conditions: CellTiter-Glo luminescence; at 20 µM (top of the series)
[7] = NPC library primary testing for decreased DLD-1 cell viability via CellTiter-Glo (AID 1117346;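 active means compounds that lower survival of DLD-1 colon cancer cells in the luminescence readout, no cutoff given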); conditions: DLD-1 viability, CellTiter-Glo luminescence; at 20 µM (top of the series)
[8] = target: 6-phosphogluconate dehydrogenase, decarboxylating (Homo sapiens) (UniProt P52209); experiment: inhibition of human phosphogluconate dehydrogenase – biochemical, recombinant enzyme, NADPH absorbance, primary screen (AID 1159550;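 active means at least 20% inhibition of 6-phosphogluconate dehydrogenase activity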); conditions: recombinant 6PGD, NADPH absorbance 341 nm; at 10 µM; stronger effect = higher value
Sequence of 6-phosphogluconate dehydrogenase, decarboxylating (Homo sapiens) (P52209 whole entry, looked up): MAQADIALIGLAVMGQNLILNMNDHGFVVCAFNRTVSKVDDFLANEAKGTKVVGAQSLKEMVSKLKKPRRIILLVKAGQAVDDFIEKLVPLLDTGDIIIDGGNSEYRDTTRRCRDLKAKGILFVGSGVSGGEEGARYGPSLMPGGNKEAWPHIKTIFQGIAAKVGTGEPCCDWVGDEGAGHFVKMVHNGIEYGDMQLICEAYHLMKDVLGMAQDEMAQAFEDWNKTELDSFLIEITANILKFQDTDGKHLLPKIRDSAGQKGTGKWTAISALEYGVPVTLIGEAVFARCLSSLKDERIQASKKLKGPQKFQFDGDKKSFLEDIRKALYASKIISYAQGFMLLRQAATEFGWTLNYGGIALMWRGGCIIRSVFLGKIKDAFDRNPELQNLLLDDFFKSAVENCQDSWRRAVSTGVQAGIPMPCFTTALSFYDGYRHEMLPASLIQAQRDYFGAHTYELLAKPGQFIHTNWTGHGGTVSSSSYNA

[9] = EMT-state selective cytotoxicity in co-culture – imaging, PC-3E GFP, TEM4-18 mCherry, primary screen (AID 1345086); conditions: PC-3E GFP / TEM4-18 mCherry co-culture, imaging cell counts, at 1 µM; for red/green cell ratio (normalised): actives lie on both sides, counts scaled to control wells, 1 = unselective;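 on all read-outs here: cells exposed to compound for 72 h before imaging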;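 on red/green cell ratio (normalised): normalised mesenchymal count divided by normalised epithelial count so high means epithelial killing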
[10] = viability loss in pontine glioma line – cell-based, SU-DIPG-XIII, MIPE4.0, CellTiter-Glo, qHTS, dose response (AID 1347061; cut-off not given, nearly all actives have AC50 up to about 37 µM;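 further: cells exposed to compound for 48 hours before readout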); conditions: CellTiter-Glo ATP luminescence
[11] = viability loss in pontine glioma line – cell-based, JHH-DIPG-1, MIPE4.0, CellTiter-Glo, qHTS, dose response (AID 1347062; cut-off not given, nearly all actives have AC50 up to about 27 µM;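 on AC50: cells exposed to compound for two days before readout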); conditions: JHH-DIPG-1 viability, CellTiter-Glo ATP luminescence
[12] = viability loss in pontine glioma line – cell-based, SU-DIPG-IV, MIPE4.0, CellTiter-Glo, qHTS, dose response (AID 1347063; cut-off not given, nearly all actives have AC50 up to about 30 µM;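 further: compound exposure lasted 48 hours before the viability readout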); conditions: CellTiter-Glo ATP luminescence
[13] = viability loss in pontine glioma line – cell-based, SU-DIPG-XIII, MIPE5.0, CellTiter-Glo, qHTS, dose response (AID 1347064; cut-off not given, nearly all actives have AC50 up to about 23 µM); conditions: CellTiter-Glo ATP luminescence
[14] = viability loss in pontine glioma line – cell-based, SU-DIPG-XVII, MIPE5.0, CellTiter-Glo, qHTS, dose response (AID 1347060; cut-off not given, nearly all actives have AC50 up to about 26 µM;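 on AC50: cells exposed to compound for 48 hours before viability readout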); conditions: CellTiter-Glo ATP luminescence
[15] = measured here: epithelial PC-3E GFP cell survival
[16] = measured here: mesenchymal TEM4-18 mCherry cell survival

| Structure (SMILES) | insulin secretion stimulation [1] | viability decrease [2] | tube area decrease [3] | GLP1 secretion stimulation [4] | inhibition of viability [5] | viability decrease (inhibition) [6] | viability decrease (inhibition) [7] | inhibition [8] | red/green cell ratio (normalised) [9] | normalised cell number [9, 15] | normalised cell number [9, 16] | outcome [10] | outcome [11] | outcome [12] | AC50 [10] | AC50 [11] | outcome [13] | outcome [14] | AC50 [12] | AC50 [14] |
| --- | --- | --- | --- | --- | --- | --- | --- | --- | --- | --- | --- | --- | --- | --- | --- | --- | --- | --- | --- | --- |
| Cc1ccccc1N1C(=O)c2cc(S(N)(=O)=O)c(Cl)cc2NC1C (configuration not stated) | 1.1% (inactive) | -5.6% (inactive) | -5.3% (inactive) | -1.9% (inactive) | 0.8% (inactive) | -18.3% (inactive) | -5.3% (inactive) | -11.8% (inactive) | 1.25 (inactive) | 1.15 | 1.44 | inactive | inactive | inactive | – | – | – | – | – | – |
| COc1cc(NS(=O)(=O)c2ccc(N)cc2)nc(OC)n1 | 1.8% (inactive) | -7.9% (inactive) | 0.8% (inactive) | 1.9% (inactive) | -0.4% (inactive) | 8.4% (inactive) | 0.7% (inactive) | -12.2% (inactive) | 1.12 (inactive) | 0.64 | 0.72 | inactive | inactive | inactive | – | – | – | – | – | – |
| O=C(N[C@H](CO)[C@H](O)c1ccc([N+](=O)[O-])cc1)C(Cl)Cl | 1.8% (inactive) | -11.1% (inactive) | 12.5% (inactive) | -4.2% (inactive) | -1.7% (inactive) | -0.7% (inactive) | -7% (inactive) | 15.5% (inactive) | 0.78 (inactive) | 1.21 | 0.95 | – | inactive | inactive | – | – | – | – | – | – |
| Cc1nnc(NS(=O)(=O)c2ccc(N)cc2)s1 | -2.4% (inactive) | 6.15% (inactive) | 19.3% (inactive) | 2.8% (inactive) | 0.2% (inactive) | 86.3% (active) | 3.2% (inactive) | -8.84% (inactive) | 1.39 (inactive) | 0.96 | 1.33 | – | – | – | 20.9 µM (active) | 1.32 µM (active) | inactive | – | – | – |
| CCC1(C)CC(=O)NC1=O (configuration not stated) | 0% (inactive) | -17.5% (inactive) | -2.9% (inactive) | -2.3% (inactive) | -5.57% (inactive) | -27.9% (inactive) | -7.1% (inactive) | -0.667% (inactive) | 1.22 (inactive) | 1.07 | 1.31 | inactive | inactive | inactive | – | – | inactive | – | – | – |
| Cc1cc2cc3c(C)cc(=O)oc3c(C)c2o1 | -0.7% (inactive) | -8.2% (inactive) | 1.6% (inactive) | 0.5% (inactive) | 19.9% (inactive) | 35.5% (inactive) | -2.3% (inactive) | -18.4% (inactive) | 0.99 (inactive) | 1.05 | 1.04 | – | – | – | – | – | inactive | inactive | 20.9 µM (active) | – |
| CCC[C@H](N[C@@H](C)C(=O)N1[C@H](C(=O)O)C[C@@H]2CCCC[C@@H]21)C(=O)OCC | 2.3% (inactive) | -3% (inactive) | 14.1% (inactive) | -2.9% (inactive) | 18.1% (inactive) | 0% (inactive) | 6% (inactive) | -5.32% (inactive) | 1.01 (inactive) | 0.96 | 0.96 | – | – | – | – | – | inactive | inactive | – | – |
| S=P(N1CC1)(N1CC1)N1CC1 | 1.3% (inactive) | 16.4% (inactive) | 35.1% (inactive) | -2.2% (inactive) | 22.3% (inactive) | 33.3% (inactive) | 18.9% (inactive) | -6.76% (inactive) | 0.99 (inactive) | 1.06 | 1.06 | – | inactive | – | – | – | inactive | – | – | 20.9 µM (active) |
| CC[N+](CC)(CC)CCOc1cccc(OCC[N+](CC)(CC)CC)c1OCC[N+](CC)(CC)CC | -1.3% (inactive) | -8.1% (inactive) | -2.2% (inactive) | 1.9% (inactive) | 8.8% (inactive) | -6.2% (inactive) | -5.3% (inactive) | 7.66% (inactive) | 1.1 (inactive) | 0.87 | 0.96 | inactive | inactive | inactive | – | – | – | – | – | – |
| CCn1cc(C(=O)O)c(=O)c2cc(F)c(N3CCNC(C)C3)c(F)c21 (configuration not stated) | 1.7% (inactive) | 15.3% (inactive) | -13.3% (inactive) | -0.4% (inactive) | 0.55% (inactive) | -10.7% (inactive) | -20.1% (inactive) | -3.66% (inactive) | 1.03 (inactive) and 0.91 (inactive) | 1.03 and 1.1 | 1.07 and 1 | – | inactive | inactive | – | – | inactive | – | – | – |
| COc1ccc(C(=O)CC(=O)c2ccc(C(C)(C)C)cc2)cc1 | 1.3% (inactive) | -88.8% (inactive) | -15.2% (inactive) | -3.2% (inactive) | 15.8% (inactive) | 18.1% (inactive) | 16.6% (inactive) | -0.365% (inactive) | 1.31 (inactive) | 0.9 | 1.18 | – | – | – | – | 3.72 µM (active) | – | – | 5.26 µM (active) | – |
| Cn1c(=O)c2c(ncn2CC(O)CO)n(C)c1=O (configuration not stated) | 1.1% (inactive) | -2.9% (inactive) | -11.6% (inactive) | -0.3% (inactive) | 7.4% (inactive) | 12.3% (inactive) | 5.3% (inactive) | -4.2% (inactive) | 1.41 (inactive) | 0.78 | 1.1 | inactive | inactive | inactive | – | – | inactive | – | – | – |
